Test results reported in PubChem BioAssay (Tox21).
Inconclusive results are not listed. Activity calls are given as the source filed them. Unless noted, calls come from the whole dose curve; as a rule, active = well fitted curve in the direction sought with a large enough effect in the repeat runs; inconclusive = weak or mixed curves; inactive = no such curve, though single readings can be large; an effect the other way counts as inactive or inconclusive.

Columns and labels:
[1] = biological target: Nuclear receptor subfamily 1 group I member 3 (Homo sapiens) (UniProt Q14994); experiment: qHTS assay to identify small molecule antagonists of the constitutive androstane receptor (CAR) signaling pathway (AID 1224838);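 note: HepG2 cells stably expressing hCAR with CYP2B6 luciferase reporter stimulated by CITCO; nearly all actives have a fitted effect of over 40% in size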
Sequence of Nuclear receptor subfamily 1 group I member 3 (Homo sapiens) (Q14994 whole entry, looked up): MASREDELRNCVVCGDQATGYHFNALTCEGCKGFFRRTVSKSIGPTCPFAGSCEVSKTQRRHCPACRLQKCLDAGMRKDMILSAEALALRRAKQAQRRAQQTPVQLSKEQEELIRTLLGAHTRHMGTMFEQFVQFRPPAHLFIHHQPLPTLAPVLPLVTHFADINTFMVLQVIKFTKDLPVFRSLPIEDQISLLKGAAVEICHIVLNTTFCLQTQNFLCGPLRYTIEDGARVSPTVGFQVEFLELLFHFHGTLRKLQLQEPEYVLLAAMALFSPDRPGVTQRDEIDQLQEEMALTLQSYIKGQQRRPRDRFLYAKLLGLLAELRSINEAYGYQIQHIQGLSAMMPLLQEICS
How it was run: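 Antagonism measured as luciferase signal (ONE-Glo, 30 min, room temperature) in CAR-stimulated cells: HepG2-CYP2B6-hCAR double-stable line exposed 24 hr at 37 C to compound in a 15-point series plus 50 nM CITCO.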

[2] = biological target: Nuclear receptor subfamily 1 group I member 3 (Homo sapiens) (UniProt Q14994); experiment: qHTS assay to identify small molecule agonists of the constitutive androstane receptor (CAR) signaling pathway (AID 1224839); note: nearly all actives have a fitted effect of over 15% in size; note: potency is the fitted concentration of half-maximal effect;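 for activation: HepG2 cells stably carrying human CAR and a CYP2B6 luciferase reporter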
How it was run: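 Luminescence read-out (ONE-Glo, 30 min, room temperature) from double-stable HepG2-CYP2B6-hCAR cells exposed 24 h to 15-point compound series in presence of 0.75 uM PK11195 final.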

[3] = qHTS assay to identify small molecule antagonists of the estrogen related receptor signaling pathway with the pleiotropic PPARgamma coactivator (PGC) from Tox21 10K library - cell viability counter screen (AID 1224840; active = well fitted cell-killing curve with a large enough effect in the repeat runs, not every such curve was filed as active; note: nearly all actives have a fitted effect of over 40% in size)
How it was run: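 Counter-screen for cytotoxicity: after 17.5 h compound exposure at 37 C, CellTiter-Fluor reagent added to PGC/ERR cells for 30 min and fluorescence read. Cells were seeded at 2,000 per well 6 h before dosing.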

[4] = biological target: Thyrotropin receptor (Homo sapiens) (UniProt P16473); experiment: qHTS assay to identify small molecule agonists of the thyroid stimulating hormone receptor (TSHR) signaling pathway (AID 1224843; calls by dose curve; note: nearly all actives have a fitted effect of over 45% in size; note: potency is the fitted concentration of half-maximal effect)
Sequence of Thyrotropin receptor (Homo sapiens) (P16473 whole entry, looked up): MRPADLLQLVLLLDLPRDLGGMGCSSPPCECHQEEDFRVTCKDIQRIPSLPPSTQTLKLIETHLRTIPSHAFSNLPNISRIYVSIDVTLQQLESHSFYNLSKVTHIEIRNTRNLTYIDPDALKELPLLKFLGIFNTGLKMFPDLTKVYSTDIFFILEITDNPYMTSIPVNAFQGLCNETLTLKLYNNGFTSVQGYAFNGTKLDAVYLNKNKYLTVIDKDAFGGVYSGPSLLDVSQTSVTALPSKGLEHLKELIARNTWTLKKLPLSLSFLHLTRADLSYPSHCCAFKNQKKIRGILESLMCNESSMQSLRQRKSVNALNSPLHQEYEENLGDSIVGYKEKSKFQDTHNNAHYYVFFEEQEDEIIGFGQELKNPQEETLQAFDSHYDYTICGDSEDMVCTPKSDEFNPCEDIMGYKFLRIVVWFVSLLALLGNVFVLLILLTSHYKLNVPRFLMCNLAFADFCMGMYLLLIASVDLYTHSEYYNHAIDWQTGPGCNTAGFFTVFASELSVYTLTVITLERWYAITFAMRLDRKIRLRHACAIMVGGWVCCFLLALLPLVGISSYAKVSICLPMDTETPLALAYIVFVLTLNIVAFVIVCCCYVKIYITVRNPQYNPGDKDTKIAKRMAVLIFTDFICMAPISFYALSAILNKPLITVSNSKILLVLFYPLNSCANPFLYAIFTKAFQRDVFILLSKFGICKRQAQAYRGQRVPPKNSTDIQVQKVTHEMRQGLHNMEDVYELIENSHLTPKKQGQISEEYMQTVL
How it was run: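 Using 15 concentrations per compound in triplicate, cAMP production was monitored in TSHR-HEK293 cells after 30 min compound incubation at RT; HTRF reagents followed, with fluorescence intensity recorded after 1 h.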

[5] = qHTS assay to identify small molecule agonists of the hypoxia (HIF-1) signaling pathway - cell viability counter screen (AID 1224844; calls by dose curve; note: nearly all actives have a fitted effect of over 50% in size)
How it was run: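 Cytotoxicity measured by CellTiter-Glo ATP luminescence in the wells also read for beta-lactamase signal. Cells were HRE-bla ME-180 (2,000/well, 0.5% dialyzed FBS), exposed to compounds for 17 h at 37C.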

[6] = qHTS assay to identify small molecule agonists of H2AX (AID 1224845; active = well fitted activation curve with a large enough effect in the signal ratio in the repeat runs, not every such curve was filed as active; the % refers to the signal ratio)
How it was run: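 Wild-type CHO-K1 cells plated overnight, then exposed 3 hr at 37C to compounds at 15 concentrations (0.76% DMSO). Lysed, then HTRF anti-pH2AX(S139)-cryptate/anti-H2AX-d2 detection after 24 hr at room temperature; emissions 665 and 620 nm.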

[7] = qHTS assay to identify small molecule agonists of the hypoxia (HIF-1) signaling pathway (AID 1224846; active = well fitted activation curve with a large enough effect in the signal ratio in the repeat runs, not every such curve was filed as active; the % refers to the signal ratio)
How it was run: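 Compounds added to ME-180 cells carrying hypoxia-response-element beta-lactamase reporter (0.5% dialyzed FBS, 5 h preplating), 17 h at 37C; agonist activity detected by CCF4-AM B/G FRET read-out.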

[8] = qHTS assay to identify small molecule agonists of H2AX - cell viability counter screen (AID 1224847; calls by dose curve; note: top concentration of the series differs between compounds; nearly all actives have a fitted effect of over 30% in size)
How it was run: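 CHO-K1 wt, 1000 cells/well, o/n 37C; cpds 15 conc, 3 h 37C, 0.76% DMSO; CellTiter-Glo, 30 min RT, luminescence.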

[9] = qHTS RealTime-Glo MT Cell Viability Assay in HepG2 cells - 24 hour (AID 1224867); note: nearly all actives have a fitted effect of over 50% in size
How it was run: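 HepG2 cells (600/well) were dispensed with RealTime-Glo reagents, incubated 5 h at 37 °C, then treated with compounds in DMSO for up to 40 h. Nonlytic NanoLuc luminescence reflecting viable cells was read at each stated time point.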

[10] = qHTS RealTime-Glo MT Cell Viability Assay in HEK293 cells - 32 hour (AID 1224868); note: nearly all actives have a fitted effect of over 50% in size; note: potency is the fitted concentration of half-maximal effect; for activity change, negative = cytotoxic: top concentration of the series differs between compounds
How it was run: (§1)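 HEK293 cells seeded with NanoLuc/prosubstrate reagent, rested 5 h at 37 C, then dosed and kept at 37 C up to 40 h. Nonlytic real-time luminescence from viable cells read at 0, 8, 16, 24, 32 and 40 h.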

[11] = A CellTox Green Cytotoxicity Assay to monitor cytotoxicity in HEK293 cells - 0 hour (AID 1224869); note: nearly all actives have a fitted effect of over 50% in size
How it was run: (§2)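 Fluorescence from a DNA-binding dye excluded by viable cells was measured repeatedly in the same HEK293 wells (600 cells/well) during continuous compound exposure at 37 C. Each assay gives one read point: 0, 8, 16, 24, 32 or 40 h.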

[12] = qHTS RealTime-Glo MT Cell Viability Assay in HepG2 cells - 40 hour (AID 1224870); note: nearly all actives have a fitted effect of over 50% in size; note: potency is the fitted concentration of half-maximal effect
How it was run: (§3)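 HepG2 cells mixed with RealTime-Glo MT reagents (NanoLuc plus cell-permeant prosubstrate) were seeded at 600 cells/well, incubated 5 h at 37 C/5% CO2, then pinned with compounds in DMSO; nonlytic luminescence tracked viability during 40 h treatment.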

[13] = A CellTox Green Cytotoxicity Assay to monitor cytotoxicity in HEK293 cells - 40 hour (AID 1224871); note: nearly all actives have a fitted effect of over 45% in size
How it was run: as §2

[14] = qHTS RealTime-Glo MT Cell Viability Assay in HEK293 cells - 16 hour (AID 1224872); note: nearly all actives have a fitted effect of over 50% in size; note: potency is the fitted concentration of half-maximal effect; for activity change, negative = cytotoxicity: top concentration of the series differs between compounds
How it was run: as §1

[15] = qHTS RealTime-Glo MT Cell Viability Assay in HEK293 cells - 40 hour (AID 1224874); settings: RealTime-Glo luminescence; max response: hits give low values; note: nearly all actives have a fitted effect of over 50% in size; note: potency is the fitted concentration of half-maximal effect
How it was run: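 Luminescence, which tracks viable cell number through reduction of the prosubstrate to a NanoLuc substrate, was read over continuous 37 C culture. Cells (600/well) were premixed with reagent and rested 5 h before 23 nL of compound in DMSO was pinned.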

[16] = qHTS assay to identify small molecule antagonists of the estrogen related receptor signaling pathway with the pleiotropic PPARgamma coactivator (PGC) from Tox21 10K library (AID 1224841; call rule not given here; note: potency is the fitted concentration of half-maximal effect)
How it was run: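 Luminescence (One-Glo, 30 min at room temperature) after 18 h compound treatment at 37 C of PGC/ERR reporter cells plated at 2,000 cells/well and settled 6 h beforehand.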

[17] = qHTS assay to identify small molecule agonists of the estrogen related receptor signaling pathway with the pleiotropic PPARgamma coactivator (PGC) from Tox21 10K library (AID 1224842); note: nearly all actives have a fitted effect of over 15% in size
How it was run: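 PGC/ERR reporter cells (NTP line) were seeded 2,000 per well, rested 6 h at 37 C/5% CO2, then pin-dosed with compounds in DMSO for 18 h at 37 C; luciferase read by One-Glo luminescence after 30 min at room temperature.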

[18] = qHTS assay to identify small molecule antagonists of the estrogen related receptor (ERR) signaling pathway from Tox21 library (AID 1224848); note: nearly all actives have a fitted effect of over 50% in size; note: potency is the fitted concentration of half-maximal effect
How it was run: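 Tox21 10K compounds in DMSO tested for ERR pathway antagonism in NTP's ERR cell line; 18 h, 37 C exposure; ONE-Glo luminescence.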

[19] = qHTS assay to identify small molecule agonists of the estrogen related receptor (ERR) signaling pathway from Tox21 library (AID 1224849; calls by dose curve; note: nearly all actives have a fitted effect of over 15% in size); settings: ERR reporter cell line, ONE-Glo luciferase, 18 h; at 92.4 µM (top of the series) unless noted
How it was run: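 Luminescent agonist read-out (One-Glo, 30-minute room-temperature incubation) following 18-hour compound treatment at 37 C of the ERR cell line, which had been plated 6 hours before dosing.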

[20] = qHTS RealTime-Glo MT Cell Viability Assay in HepG2 cells - 8 hour (AID 1224873); note: nearly all actives have a fitted effect of over 55% in size
How it was run: as §3
% is set by controls: 0 for no effect and ±100 for the full control effect.

[Cl][Dy]([Cl])[Cl]
inactive: Potency [1] | Potency [2] | Potency [3] | Potency [4] | Potency [5] | Potency [6] | Potency [7] | Potency [8] | Potency [9] | Potency [10] | Potency [11] | Potency [12] | Potency [13] | Potency [14] | max response [15] -3.97%

CC1(C)[C@H]2CC[C@]1(C)C(=O)C2
inactive: Potency [1] | Potency [2] | Potency [3] | Potency [16] | Potency [17] | Potency [4] | Potency [5] | Potency [6] | Potency [7] | Potency [8] | Potency [18] | activity change, positive = activation [19] 6.28% | Potency [9] | Potency [10] | Potency [11] | Potency [12] | Potency [13] | Potency [14] | Potency [20] | max response [15] 16%

O=c1cc[nH]cc1
inactive: Potency [1] | Potency [2] | Potency [3] | Potency [4] | Potency [5] | Potency [7] | Potency [8] | Potency [9] | Potency [10] | Potency [11] | Potency [12] | Potency [13] | Potency [14] | Potency [20]

Cc1cccc(C)c1C
inactive: Potency [1] | Potency [2] | Potency [3] | Potency [4] | Potency [5] | Potency [6] | Potency [7] | Potency [8] | Potency [9] | Potency [10] | Potency [11] | Potency [12] | Potency [13] | Potency [14] | Potency [20] | max response [15] 4%

COc1cc(C(C)C)ccc1C
inactive: activity, negative = inhibition [1] -11.9% [at 19 µM] | activation [2] -0.0502% [at 19 µM] | viability change, negative = cytotoxic [3] -28.8% [at 19 µM] | activation [4] 6.84% [at 19 µM] | activity change, negative = cytotoxicity [5] 21.3% [at 15.8 µM] | activation (H2AX phosphorylation) [6] 0.221% [at 31.6 µM] | activation [7] -0.0499% [at 15.8 µM] | activity change, negative = cytotoxicity [8] 1.56% [at 31.6 µM] | activity change, negative = cytotoxicity [9] 0.531% [at 15.8 µM] | activity change, negative = cytotoxic [10] 4.56% [at 15.8 µM] | cytotoxicity [11] -0.495% [at 15.8 µM] | activity change, negative = cytotoxic [12] 19.4% [at 15.8 µM] | cytotoxicity increase [13] -5.42% [at 15.8 µM] | activity change, negative = cytotoxicity [14] -1.07% [at 15.8 µM] | max response [15] -0.423%

c1ccc2occc2c1
active: Potency [4] 13.7 µM
inactive: Potency [1] | Potency [2] | Potency [3] | Potency [16] | Potency [17] | Potency [5] | Potency [6] | Potency [7] | Potency [8] | Potency [18] | activity change, positive = activation [19] 3.98% | Potency [9] | Potency [10] | Potency [11] | Potency [12] | Potency [13] | Potency [14] | Potency [20] | max response [15] 2.38%

CCc1cccc(C)c1N(C(=O)CS(=O)(=O)O)C(C)COC (stereo unspecified)
inactive: Potency [1] | Potency [2] | Potency [3] | Potency [4] | Potency [5] | Potency [7] | Potency [8] | Potency [9] | Potency [10] | Potency [11] | Potency [12] | Potency [13] | Potency [14] | Potency [20] | max response [15] -1.03%

C/C=C/C(=O)C1=C(C)C=CCC1(C)C
inactive: Potency [1] | Potency [2] | Potency [3] | Potency [16] | Potency [17] | Potency [4] | Potency [5] | Potency [7] | Potency [8] | Potency [18] | activity change, positive = activation [19] -1.28% | Potency [9] | Potency [10] | Potency [11] | Potency [12] | Potency [13] | Potency [14]

CCOC=C(C(=O)OCC)C(=O)OCC
inactive: Potency [1] | Potency [2] | Potency [3] | Potency [4] | Potency [5] | Potency [6] | Potency [7] | Potency [8] | Potency [9] | Potency [10] | Potency [11] | Potency [12] | Potency [13] | Potency [14] | max response [15] -0.307%

C=Cc1ccc(O)c(OC)c1
inactive: Potency [1] | Potency [2] | Potency [3] | Potency [4] | Potency [5] | Potency [7] | Potency [8] | Potency [9] | Potency [10] | Potency [11] | Potency [12] | Potency [13] | Potency [14] | Potency [20]

CCCCCCCCCCCCCCCCCCNC(=O)OC1CCN(C(=O)OC[C@H](COC(=O)N(Cc2cccc[n+]2CC)C(=O)c2ccccc2OC)OC)CC1
inactive: Potency [1] | Potency [2] | Potency [17] | activity change, positive = activation [19] -55.2% [at 42.5 µM] | Potency [11]
active: Potency [16] 11.9 µM | Potency [18] 10.6 µM | Potency [10] 9.52 µM | Potency [14] 21.3 µM | Potency [15] 9.52 µM

Oc1cccc2c(O)cccc12
active: Potency [2] 30.6 µM | Potency [16] 2.73 µM
inactive: Potency [1] | Potency [17] | Potency [4] | Potency [18] | activity change, positive = activation [19] -6.39% | Potency [9] | Potency [11] | Potency [12] | Potency [13] | Potency [20] | max response [15] 3.51%

CCNc1nc(NC(C)(C)C)nc(OC)n1
active: Potency [2] 30.6 µM
inactive: Potency [1] | Potency [4] | Potency [7] | Potency [8] | Potency [9] | Potency [11] | Potency [12] | Potency [13] | Potency [14] | Potency [20]

Cc1cccc2c1ccc1ccccc12
inactive: Potency [1] | Potency [17] | Potency [6] | Potency [7] | Potency [8] | activity change, positive = activation [19] -38.7% | Potency [9] | Potency [10] | Potency [11] | Potency [12] | Potency [13] | Potency [14] | Potency [20]
active: Potency [2] 61.1 µM | Potency [18] 24.3 µM

O=C(CCN1CCC(c2ccccc2)C1)c1ccc2c(c1)OCCO2 (stereo unspecified)
inactive: Potency [1] | Potency [2] | Potency [3] | Potency [4] | Potency [11]
active: Potency [12] 21.3 µM
